Inconclusive results are not listed. The source made the active and inactive calls. Calls follow the shape of the dose curve; as a rule, active = well fitted curve in the direction sought with a large enough effect in the repeat runs; inconclusive = weak or mixed curves; inactive = no such curve, though single readings can be large; an effect the other way counts as inactive or inconclusive.
Assay: A CellTox Green Cytotoxicity Assay to monitor cytotoxicity in HepG2 cells - 8 hour (AID 1224890); also: nearly all actives have a fitted effect of over 45% in size
Conditions: CellTox Green fluorescence; series mostly up to 76.8 µM; cytotoxicity increase: at the top concentration
How it was run: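 Continuous culture of HepG2 cells with a membrane-impermeant DNA dye; rising fluorescence marks dead cells. Compound exposure lasted up to 40 h at 37 C, with reads every 8 h from 0 h.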
% is scaled to controls: 0 for no effect and ±100 for the full control effect; potency is read from the fitted curve at half-maximal effect.

Row | Structure (SMILES) | cytotoxicity increase | Potency
1 | CC1=C2[C@H](/C=C(\C)C(=O)O)CC[C@@H](C)[C@H]2CC1 | -10.6% (inactive) | –
2 | C=CC(C)(O)CC/C=C(\C)CCC=C(C)C (stereo unspecified) | – | 19.5 µM (active)
3 | Nc1ccc(Oc2ccc(N)c(N)c2)cc1 | 17% (inactive) | –
4 | CCOC(=O)COc1ccc2c(c1)CC(NCC(O)c1cccc(Cl)c1)CC2 (stereo unspecified) | – | 44 µM (active)

Assay: qHTS assay to identify small molecule antagonists of the estrogen receptor alpha (ER-alpha) signaling pathway using the BG1 cell line in the presence of 0.1 nM 17-beta-estradiol - cell viability counter screen (AID 1259241); also: nearly all actives have a fitted effect of over 40% in size
Conditions: VM7Luc4E2 (BG1) viability, CellTiter-Fluor protease, 22 h, 0.1 nM estradiol agonist added; series mostly up to 92.4 µM; activity change, negative = cytotoxicity: at the top concentration
How it was run: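 In this screen, hormone-deprived VM7Luc4E2 cells were seeded at 4,000 per well, dosed with compound and 0.1 nM estradiol final, and incubated 22 hr at 37C and 5% CO2; fluorogenic live-cell protease signal reported viability.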

Row | Structure (SMILES) | activity change, negative = cytotoxicity | Potency
5 | CCC1(C)NC(=O)NC1=O (stereo unspecified) | 3.53% (inactive) | –
6 | CCCCCCCCCCCCCCCCOP(=O)([O-])OCC[N+](C)(C)C | -16.1% [at 42.5 µM] (inactive) | –
7 | CCCCCCCCc1ccc(S(=O)(=O)O)cc1 | 7.78% (inactive) | –
8 | CCc1cc2cc(OC)c(OC)cc2c(Cc2ccccc2)n1 | 0.135% [at 42.5 µM] (inactive) | –
9 | CN(C)CCOc1ccccc1Cc1ccccc1 | -9.36% [at 42.5 µM] (inactive) | –
10 | Oc1ccccc1C=NCc1ccccc1 | -0.645% [at 42.5 µM] (inactive) | –
11 | CC/C=C\CCOC(=O)CCCCC | -3.09% (inactive) | –
12 | Cc1onc(-c2ccccc2)c1C(=O)Cl | 8.8% [at 42.5 µM] (inactive) | –
13 | C=CCCCCCCCCO | -2.05% (inactive) | –
14 | Clc1cccc(-c2cc(Cl)cc(Cl)c2)c1 | 8.22% (inactive) | –
15 | CCCCOc1cc(C(=O)NCCN(CC)CC)c2ccccc2n1 | -23.9% [at 42.5 µM] (inactive) | –
16 | CCCCNc1ccc(C(=O)OCCN(CC)CC)cc1 | -12.2% [at 42.5 µM] (inactive) | –
17 | CC(C)(C)c1cccc(O)c1 | 6.6% (inactive) | –
18 | COC(=O)/C=C(/C)N | 2.57% [at 42.5 µM] (inactive) | –
19 | CC(C)C(=O)OCC(C)(C)C(O)C(C)C (stereo unspecified) | 6.43% (inactive) | –
20 | COC(=O)N[C@H](C(=O)N[C@@H](Cc1ccccc1)[C@@H](O)CN(Cc1ccc(-c2ccccn2)cc1)NC(=O)[C@@H](NC(=O)OC)C(C)(C)C)C(C)(C)C | -8.71% [at 42.5 µM] (inactive) | –

Row | Structure (SMILES) | activity change, negative = cytotoxicity | Potency
21 | CCCCCOc1ccc(C2SC(=O)NC2=O)cc1OCC (stereo unspecified) | 2.15% [at 42.5 µM] (inactive) | –
22 | NCCCN1CCN(CCCN)CC1 | -6.33% (inactive) | –
23 | CCN(CC)CCNC(=O)COc1ccc(Cl)cc1 | -7.53% [at 42.5 µM] (inactive) | –
24 | COc1ccc2nc(NC(=O)Nc3ccccc3)sc2c1 | -1.78% [at 42.5 µM] (inactive) | –
25 | Cc1cc(NS(=O)(=O)c2ccc(N)cc2)nc(C)n1 | 0.177% [at 42.5 µM] (inactive) | –
26 | O=Cc1ccc(O)c(O)c1O | -29% [at 42.5 µM] (inactive) | –
27 | CN(C)C(=O)NC1(c2ccccc2)CCN(CCC[C@]2(c3ccc(Cl)c(Cl)c3)CCCN(C(=O)c3ccccc3)C2)CC1 | 3.34% [at 19 µM] (inactive) | –
28 | CCOc1ccc(NS(=O)(=O)c2ccc(N)cc2)nn1 | 3.47% [at 42.5 µM] (inactive) | –
29 | CCCN(CCC)C(=O)C(CCC(=O)O)NC(=O)c1ccccc1 (stereo unspecified) | -4.35% [at 42.5 µM] (inactive) | –
30 | CCCc1c2oc(C(=O)O)cc(=O)c2cc2c(=O)cc(C(=O)O)n(CC)c12 | -11.7% [at 42.5 µM] (inactive) | –
31 | CN(CCCN1c2ccccc2CCc2ccccc21)CC(=O)c1ccc(Cl)cc1 | -5.62% [at 42.5 µM] (inactive) | –
32 | CC1=C2[C@H](/C=C(\C)C(=O)O)CC[C@@H](C)[C@H]2CC1 | -22.4% (inactive) | –
33 | CC(C)S | 3.47% (inactive) | –
34 | C=CC(C)(O)CC/C=C(\C)CCC=C(C)C (stereo unspecified) | -3.63% (inactive) | –
35 | Nc1ccc(Oc2ccc(N)c(N)c2)cc1 | – | 48.6 µM (active)
36 | Cc1ccc(C(C)C)cc1O | -7.55% (inactive) | –
